From PubChem BioAssay
Pf Dd2 growth = inhibitors of Plasmodium falciparum Dd2 growth. AID 1159554. P. falciparum Dd2 growth, SYBR Green, 72 h; active compounds read low. activity change, % at 10 µM. 94,000 tested, 2.3% active; in the data active means activity change below about -80%; inconclusive means no clear call, values can overlap the other calls
T cruzi growth-1 = blocks T. cruzi growth in NIH3T3 culture; 77,000 tested, 5.9% active; T. cruzi beta-gal in NIH3T3, GalScreen luminescence, 90 h; AID 624255; inhibition, % at 8.34 µM;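 active means mean inhibition above about 93%, with at least 55% of replicates each passing it, limit read from the data, passing the limit was not always enough; inconclusive means only one of those two conditions holds; inactive means neither condition holds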
C diff HTS = C. difficile growth inhibition; growth activity, negative = inhibition, % at 16 µg/mL (by protocol); AID 1259249; Clostridium difficile clinical isolate growth, OD600, 24 h; active compounds read low; 86,000 tested, 0.25% active;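 active means mean growth activity at or below -80% and every replicate also at or below -80%; inconclusive means mean at or below -80% but some replicate above -80%; inactive means mean growth activity above -80%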;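 further: 0% = DMSO wells and -100% = levofloxacin 16 µg/mL wells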
T cruzi growth-2 = blocks T. cruzi growth in NIH3T3 host cells; shares compounds with T cruzi growth-1; T. cruzi beta-gal in NIH3T3, GalScreen luminescence, 90 h; inhibition, % at 8.35 µM; 5,600 tested, 72% active; AID 651739;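 active means mean replicate inhibition above about 95% and at least 55% of replicates individually reaching it, limit read from the data; inconclusive means only one of the two criteria is met; inactive means neither criterion is met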
T cruzi growth-3 = blocks T. cruzi growth in NIH3T3 host cells | inhibition, % at 2.09 µM | 5,600 tested, 21% active | T. cruzi beta-gal in NIH3T3, GalScreen luminescence, 90 h | shares compounds with T cruzi growth-1;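 active means mean inhibition above about 95%, with at least 55% of replicates also reaching it, limit read from the data; inconclusive means meets just one of the two conditions; inactive means meets neither condition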;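 further: plate controls were neutral control median for no effect and positive control median for full effect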
3T3 cytotox = kills mouse NIH/3T3 fibroblasts; shares compounds with T cruzi growth-1; NIH/3T3 viability, CellTiter-Glo ATP luminescence, 90 h; cytotoxicity (signal decrease), % at 8.35 µM; 5,600 tested, 14% active; AID 651742;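 active means mean signal decrease across replicates above about 35% based on untreated-well scatter, with enough replicates individually passing, limit read from the data; inconclusive means no rule stated though some were filed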;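 further: 0% = median of neutral control wells and 100% = median of positive control wells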
3T3 cytotox 2 = cytotoxicity in mouse NIH/3T3 fibroblasts. shares compounds with T cruzi growth-1. NIH/3T3 viability, CellTiter-Glo ATP luminescence, 90 h. inhibition, % at 24.9 µM. 5,600 tested, 56% active. AID 651744;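 active means mean loss of cell viability signal at or above a set limit, and enough replicates individually reaching it; inconclusive means meets only the mean limit or only the replicate share; inactive means meets neither condition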;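 further: 0% = median of neutral control wells and 100% = median of positive control wells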
Active calls of the source: *; ? = inconclusive; . = not tested or not shown. A selection: hits, their analogues and other compounds. The true share with any hit is near 6.7%.

SMILES | Pf Dd2 growth | T cruzi growth-1 | C diff HTS | T cruzi growth-2 | T cruzi growth-3 | 3T3 cytotox | 3T3 cytotox 2
C[C@H](NC(=O)C[C@H]1C=C[C@@H](NC(=O)CN2CCOCC2)[C@@H](CO)O1)c1ccccc1 | 25 | 6 | . | . | . | . | .
CC(C)NC(=O)N[C@@H]1CC[C@H](CC(=O)N2CCCCC2)O[C@@H]1CO | 15 | 17 | . | . | . | . | .
C[C@@H]1CN([C@H](C)CO)S(=O)(=O)c2ccc(C#CC3CC3)cc2O[C@@H]1CN(C)Cc1cncnc1 | 25 | 56 | . | . | . | . | .
C[C@H](NC(=O)C[C@@H]1CC[C@@H]2[C@H](COC[C@H](O)CN2Cc2ccc(C(F)(F)F)cc2)O1)c1ccccc1 | -26 | 168* | 24 | 79 | 6 | -3 | 23
C[C@H]1CN([C@@H](C)CO)C(=O)Cc2cc(NC(=O)Cc3cn(C)c4ccccc34)ccc2O[C@@H]1CN(C)C(=O)NC1CCCCC1 | -25 | -4 | 0 | . | . | . | .
COc1cccc(C(=O)Nc2ccc3c(c2)OC[C@H](C)N(CCc2ccccc2)C[C@@H](C)[C@H](OC)CN(C)C3=O)c1 | -25 | 108* | . | 101* | 71 | 8 | 10
CN(C)C(=O)c1ccc(-c2ccc3c(c2)[C@H]2[C@H](CCN2C(=O)c2ccccc2F)[C@@H](CO)N3)cc1 | -49 | 53 | 1 | . | . | . | .
O=C(Nc1ccc(F)cc1)N1CC(=O)N2[C@H](CO)[C@H](c3ccc(-c4ccc(F)cc4)cc3)[C@H]2C1 | 13 | . | 0 | . | . | . | .
COc1ccc2c3c(n(C)c2c1)[C@H](CO)N(C(=O)Nc1cccc(F)c1)CC31CN(C)C1 | -80 | . | -10 | . | . | . | .
O=C(C[C@H]1CC[C@@H]2[C@H](COC[C@H](O)CN2Cc2cocn2)O1)NCc1cccc(F)c1 | . | -85 | 0 | . | . | . | .
C[C@@H]1CN([C@H](C)CO)C(=O)c2cccc(NS(=O)(=O)c3ccc(Cl)cc3)c2O[C@H]1CN(C)Cc1ccc(C(=O)Nc2ccccc2N)cc1 | ? | . | 3 | . | . | . | .
O=C(c1ccccc1F)N1CC[C@H]2[C@H](CO)Nc3ccc(C#Cc4ccccc4)cc3[C@H]21 | -39 | 108* | 8 | 111* | 81 | 20 | ?
CCCNC(=O)N1[C@H](CO)[C@@H](c2ccccc2)[C@H]1CNC(=O)c1ccccc1 | 12 | 48 | 1 | . | . | . | .
CNC[C@H]1OCCCC[C@@H](C)Oc2ccc(NC(=O)Nc3ccc4c(c3)OCO4)cc2C(=O)N([C@H](C)CO)C[C@H]1C | -5 | 70 | 0 | . | . | . | .
CO[C@@H]1CN(C)C(=O)c2ccc(NC(=O)c3ccccc3)cc2OC[C@H](C)N(C(C)=O)C[C@H]1C | -5 | 12 | -8 | . | . | . | .
CN1C(=O)c2cc(NC(=O)c3ccc(F)c(F)c3)ccc2OC[C@H]2O[C@@H](CC(=O)N[C@H]3CCN(Cc4ccccc4)C3)CC[C@H]21 | . | 103* | 2 | 94 | 73 | -15 | ?
C[C@@H]1CN([C@@H](C)CO)C(=O)c2cccc(NC(=O)c3ccncc3)c2O[C@@H]1CN(C)Cc1ccc(C(=O)Nc2ccccc2N)cc1 | -35 | ? | -2 | 89 | 48 | 21 | 67*
O=C(C[C@H]1C[C@@H]2c3cc(NC(=O)NC4CCCCC4)ccc3O[C@@H]2[C@@H](CO)O1)NCc1ccccn1 | 13 | . | 8 | . | . | . | .
C[C@H](CO)N1C[C@H](C)[C@@H](CN(C)C(=O)NC2CCCCC2)Oc2ccc(NC(=O)Nc3ccc(F)cc3)cc2CC1=O | -24 | 2 | -3 | . | . | . | .
C[C@@H]1CCCCO[C@H](CN(C)Cc2ccc(C(F)(F)F)cc2)[C@@H](C)CN([C@H](C)CO)C(=O)c2cc(NC(=O)Cc3ccccc3)ccc2O1 | -15 | 75 | . | . | . | . | .
CCCc1cn(CC[C@@H]2CC[C@@H](NC(=O)C3CCC3)[C@H](CO)O2)nn1 | -8 | . | -1 | . | . | . | .
CN(C)C(=O)[C@@H]1[C@@H](CO)[C@@H]2Cn3c(ccc(-c4ccccc4F)c3=O)[C@H]1N2C(=O)c1cccnc1 | 11 | -7 | -3 | . | . | . | .
CN(C)C(=O)c1cccc(-c2ccc3c(c2)[C@@H]2[C@@H](CCN2C(=O)c2ccccc2F)[C@@H](CO)N3)c1 | -13 | 106* | -3 | 100* | 68 | 12 | 16
O=C(c1ccccc1)N1CC[C@@H]2[C@H]1c1cc(-c3ccccc3F)ccc1N[C@@H]2CO | -26 | 110* | 72 | 100* | 83 | 21 | 30*
COc1ccc2c3c([nH]c2c1)[C@@H](CO)N(C(=O)CN1CCOCC1)CC31CCN(C(C)=O)CC1 | 42 | . | -3 | . | . | . | .
SMILES | Pf Dd2 growth | T cruzi growth-1 | C diff HTS | T cruzi growth-2 | T cruzi growth-3 | 3T3 cytotox | 3T3 cytotox 2
Cc1cc(C(=O)Nc2cccc3c2O[C@H](CN(C)S(=O)(=O)c2ccccc2)[C@H](C)CN([C@H](C)CO)C3=O)n(C)n1 | -33 | 3 | 7 | . | . | . | .
CNC(=O)C[C@@H]1CC[C@H]2[C@@H](COc3ccc(NC(=O)c4ccc5c(c4)OCO5)cc3C(=O)N2C)O1 | -31 | 111* | -1 | -3 | -15 | -3 | -1
Cc1ccc(-c2ccc3c(c2)O[C@H](CN(C)Cc2ccncc2)[C@@H](C)CN([C@H](C)CO)S3(=O)=O)cc1 | -90* | 122* | 0 | 99* | 103* | 75* | 105*
O=C(Nc1cccc(F)c1)N[C@@H]1CC[C@@H](CCNS(=O)(=O)c2cccc(Cl)c2)O[C@H]1CO | 7 | 26 | . | . | . | . | .
CC(C)CC#Cc1ccc2c(c1)O[C@@H](CN(C)C(=O)c1ccccc1F)[C@@H](C)CN([C@H](C)CO)S2(=O)=O | -44 | 99* | 12 | 89 | 90 | 24 | 103*
C[C@H](CO)N1C[C@H](C)[C@@H](CN(C)S(C)(=O)=O)Oc2ccc(NC(=O)CCCCCC(=O)Nc3ccccc3N)cc2C1=O | 28 | . | 1 | . | . | . | .
Cc1ccc(S(=O)(=O)N(C)C[C@H]2OCCCC[C@@H](C)Oc3ccc(NS(=O)(=O)c4cccs4)cc3C(=O)N([C@@H](C)CO)C[C@H]2C)cc1 | -49 | 103* | . | 112* | 63 | -10 | -18
CC1C=NC(S(=O)(=O)N2CC[C@@H]3[C@H]2c2cc(-c4ccc(F)cc4)ccc2N(C)[C@H]3CO)=N1 (stereo partly drawn) | -5 | 72 | 11 | . | . | . | .
CCCC#Cc1ccc([C@H]2[C@@H](C#N)N(C(=O)CN3CCOCC3)[C@@H]2CO)cc1 | 9 | 105* | 6 | 98* | 52 | -12 | 4
